Screening results as filed in PubChem.
The list is not random: actives were taken first. Their share in the collection is about 4.7%.
D1 ag: human D1 receptor agonism; activation, % at 2 µM; HEK293 T-REx D1 cells, calcium flux, agonist mode; 360,000 compounds, 1% hits; P21728; also: 0% is about no effect
Target sequence (P21728 whole entry, looked up): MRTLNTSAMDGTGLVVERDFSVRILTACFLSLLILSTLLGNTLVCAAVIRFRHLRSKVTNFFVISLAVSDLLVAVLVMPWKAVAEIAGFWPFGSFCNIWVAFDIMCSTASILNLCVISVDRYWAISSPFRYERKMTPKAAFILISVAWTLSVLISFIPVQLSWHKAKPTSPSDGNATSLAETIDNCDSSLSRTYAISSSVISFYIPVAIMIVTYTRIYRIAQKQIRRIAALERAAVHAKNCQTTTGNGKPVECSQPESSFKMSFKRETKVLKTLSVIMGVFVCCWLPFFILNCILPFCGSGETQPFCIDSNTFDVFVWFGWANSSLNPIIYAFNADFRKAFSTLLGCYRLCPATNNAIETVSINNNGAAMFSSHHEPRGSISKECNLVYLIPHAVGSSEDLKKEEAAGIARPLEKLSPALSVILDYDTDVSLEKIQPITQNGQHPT
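Tetracycline-induced HEK293 TREx D1 cells, force-coupled to calcium signalling, were dye-loaded with a no-wash calcium kit. Compound was pin-added after a 10 s baseline. Fluorescence was read kinetically at 1 cycle/s for 180 s, with calcium rises flagged as agonism.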
TRHR enhancer: allosteric enhancers of human TRH receptor; AID 493056; enhancement, % at 2 µM; 360,000 compounds, 0.66% hits; TRHR cells, fluo-8 calcium fluorescence, EC20 TRH enhancement; P34981; in the data active = enhancement above about 30%; also: 0% is about no effect
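Enhancer read-out: after compound pinning and an initial kinetic agonist-mode read, an EC20 of TRH (10 nM final) was injected and fluo-8 calcium signal (Ex 480/Em 530) followed at 1 s/cycle for 100 cycles in TRHR-expressing cells.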
D1 antagonist: human D1 dopamine receptor antagonism; P21728; 360,000 compounds, 3.2% hits; AID 504652; activity change, negative = inhibition, % at 10 µM; HEK293 TREx D1 cells, calcium flux, dopamine EC80; active compounds read low; in the data active = activity change below about -30%; also: % is scaled to controls: 0 for no effect and ±100 for the full control effect
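Kinetic fluorescence of a calcium dye serves as the read-out. D1-expressing Hek293 Trex cells, induced overnight at 30 C, are exposed to compound for 180 s before an EC80 dopamine addition, then read 180 s further.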
D1 potentiator: enhances dopamine response at the human D1 receptor. potentiation, % at 10 µM. P21728. HEK293 TREx D1 cells, calcium flux, dopamine EC20 potentiation. 360,000 compounds, 0.036% hits. AID 504651; in the data active = potentiation above about 30%; also: 0% is about no effect
TRHR agonist: TRH receptor (human) agonism | P34981 | TRHR cells, calcium flux fluo-8, FDSS agonist mode | activation, % at 2 µM | 360,000 compounds, 0.18% hits; also: 0% is about no effect
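In this calcium-flux screen, cells bearing human TRHR are dye-loaded with fluo-8, baselined for 10 cycles, then exposed to library compounds; positive kinetic calcium responses during the agonist phase mark hits, with TRH as control.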
The depositor's hits bear a star; . = no result shown. Rule as the data show it, unless noted: active = activation above about 30%; inactive = the rest.

SMILES	D1 ag	TRHR enhancer	D1 antagonist	D1 potentiator	TRHR agonist
Cc1ccccc1CSc1nc(-c2cccc(F)c2)nc2c1Cc1c(CO)cnc(C)c1O2	1	-5	-15	-1	0
Cc1ccc(NC(=O)Nc2nnc(SCC(=O)N(C(C)C)C(C)C)s2)cc1	-3	6	.	-4	0
COC(=O)c1cc(CNC(=O)c2ccccc2Cl)ccc1OC	3	-3	-30*	1	-1
O=C(CC(c1cccs1)N1Cc2ccccc2C1=O)Nc1ccccc1 (stereo not drawn)	0	-2	6	-2	0
Cc1ccccc1NC(=O)CN1C(=O)COc2ccc(S(=O)(=O)N3CCCC3)cc21	1	-3	-16	0	0
Cc1ccc(NC(=O)c2c(NC(=O)c3ccccc3)sc3c2CCC3)cc1	-2	-7	-11	0	0
Cc1c2cnn(-c3ccccc3)c(=O)c2c(C)n1CC(=O)NCCc1ccc(Cl)cc1	-2	-3	-6	-2	0
COc1ccc(-c2cn3cccc(C)c3n2)cc1F	4	-3	-38*	9	1
CCc1ccc(Nc2cc(=O)n(C3CCCCC3)c(=O)[nH]2)cc1	34*	-5	-35*	-3	7
O=C1CSC(c2ccccc2Cl)N1 (stereo not drawn)	3	-5	-1	-2	0
CCCn1c2ccccc2c2cnn(CC(=O)NCCc3ccc(S(N)(=O)=O)cc3)c(=O)c21	2	-3	11	3	40*
O=C(N/N=C\c1cccc(OC(=O)c2ccco2)c1)c1ccc2c(c1)OCO2	1	33*	-5	-2	6
NS(=O)(=O)c1ccc(NC(=S)N2CCN(c3cccc(Cl)c3)CC2)cc1	4	-1	-8	-3	0
CCC(C)(C)c1ccc(OCC(=O)Nc2ccncc2)cc1	45*	2	-16	-11	0
CC(C)NC(=O)c1ccc2c(c1)nc1n2CCCCC1	0	-1	1	-1	0
Cc1cc(CNC(=O)C2CCC(=O)N(CCc3cccc(F)c3)C2)nn1C (stereo not drawn)	2	8	1	-1	1
Cc1csc2ncnc(N3CCN(C(=S)Nc4ccc(F)cc4F)CC3)c12	10	1	-36*	-5	-1
O=C(C[n+]1cccc2ccccc21)c1ccc(Br)cc1	4	-9	-5	-3	0
COc1cccc(CNC(=O)c2cc3c(s2)-c2ccccc2OC3)c1	2	1	-11	-6	0
CCOc1ncccc1C(=O)NNC(=O)c1cccc(S(=O)(=O)Nc2ccc(OC)cc2)c1	3	-5	-46*	-14	0
CC1(C)C(C=C(Cl)Cl)C1C(=O)Nc1ccc([N+](=O)[O-])cc1 (stereo not drawn)	6	-6	-31*	-7	1
COCCNC(=O)C1=CC(c2ccc3c(c2)OCO3)=NS(=O)(=O)N1C	1	-1	0	0	1
CCc1ccc(NC(=O)CSc2nc3c(sc4ccccc43)c(=O)n2CCCOC(C)C)cc1	4	5	-35*	-3	0
Cc1ccc(C)c(NC(=O)CN2C(=O)CCc3ccccc32)c1	-1	2	-7	2	0
COc1ccc(C2CC(=O)c3cc(-c4nc(-c5ccc(Cl)cc5)c(C)s4)c(=O)[nH]c3C2)cc1 (stereo not drawn)	2	12	14	2	0
SMILES	D1 ag	TRHR enhancer	D1 antagonist	D1 potentiator	TRHR agonist
CCn1c(=O)cc(SCC(=O)NCCCN2CCN(c3ccccc3F)CC2)c2ccccc21	30*	0	-81*	-14	-1
Cc1ccc(NC(=O)Nc2ccc3c(c2)N(C)C(=O)CS3)cc1C	20	11	-44*	.	-1
Cc1ccc(NC(=O)CSc2nccn2-c2ccccc2)cc1	11	-1	-15	-2	0
CCc1ccccc1NC(=O)Cn1c(=O)n(Cc2ccc(OC)cc2)c(=O)c2oc3ccccc3c21	-1	35*	3	-2	-1
COc1cc(NC(=O)CN(C)C2CCCCC2)c(C)cc1[N+](=O)[O-]	0	-3	-74*	-11	-1
COCCCNCCCCOc1ccc(OCc2ccccc2)cc1	35*	1	-18	-4	2
OC(CCN1CCCCC1)(c1ccccc1)C1C[C@@H]2C=C[C@H]1C2 (stereo partly drawn)	12	-10	24	-4	-1
O=S(=O)(NCCc1c[nH]c2ccccc12)c1ccccc1	20	-5	-36*	-6	0
CCC1CN(C(=O)N2CCC(C(=O)NCc3ccc(N(C)C)cc3)CC2)c2ccccc2O1 (stereo not drawn)	3	-8	10	1	0
O=C(NCCS(=O)(=O)N1CCN(c2ccccc2F)CC1)C(c1ccccc1)c1ccccc1	5	2	11	-1	0
